Reference: PubChem BioAssay (NCI)
The panel holds about 83,000 compounds, 20% with a hit somewhere; the sample as a whole holds those more often.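 Results are percent growth after 48 hours of single-concentration exposure. 100 means growth as in untreated cells, lower positive values show inhibition; negative values down to -100 show cell death.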 Active and inactive are the calls of the source.

Each compound was assayed on NCI-H522 lung (assay: NCI-60 one-dose screen, 48 h (100 = growth as untreated, 0 = no growth, -100 = all killed)). Details: 10 µM unless noted.
Description: Growth inhibition of the NCI-H522 human Non-Small Cell Lung tumor cell line is measured as a screen for anti-cancer activity. Cells are grown in 96 well plates and exposed to the test compound for 48 hours. Compounds are tested at a single concentration, which is 10^-5 M for most compounds. The reported endpoint is percent growth (GI% or GIPRCNT), where numbers from 0 - 100% represent growth inhibition, and numbers from -100% - 0 represent cell death. For example, a value of 40 represents 60% growth inhibition. A value of 0 means no net growth occurred over the course of the experiment. A value of -40 indicates 40% of cells at the beginning of the experiment died by the end of the experiment. A value of -100 means all cells are dead at the end of the experiment.
NCI-60 Human Tumor Cell Lines Screen was performed using the standard one-dose NCI protocol, which is described in more detail at https://dtp.cancer.gov/discovery_development/nci-60/default.htm.
Compounds with GIPRCNT values below 10 were considered active. Activity score was based on GIPRCNT using the following formula: […]
Score is 0 for GIPRCNT values of 100 or above, 50 for GIPRCNT values of 0, and 100 for GIPRCNT values of -100.

Row | Structure (SMILES) | growth
1 | CN(C)C1=NCCN1 | 73.4% (inactive)
2 | O=C1c2ccccc2C(=O)c2c1oc1c2c(=O)[nH]c2ccc(Cl)cc21 | -16.8% (active)
3 | Cc1[nH]c(N=Nc2ccccc2)nc1N=Nc1ccccc1 | -17.5% (active)
4 | COc1cc(-c2nn(-c3ccc(Br)cc3)cc2CO)ccc1O | 72.1% (inactive)
5 | Oc1ccccc1-c1nc2c3ccccc3c3ccccc3c2o1 | 99.3% (inactive)
6 | CC1(C)Cc2c(Br)c(Br)c(Br)c(OCC(O)CN3CCOCC3)c2O1 (stereo not given) | -84.2% (active)
7 | COc1ccc(-c2cs/c(=N\N=C\c3ccc(O)cc3O)n2/N=C/c2ccc(O)cc2O)cc1 | -35.6% (active)
8 | O=c1[nH]nc(-c2ccccc2)c2sc(NC(=S)Nc3ccc(Cl)cc3)nc12 | 68.6% (inactive)
9 | Cc1[nH]c2ncnc(Oc3ccc(NC(=O)Nc4ccc(Cl)c(C(F)(F)F)c4)cc3)c2c1C | 25.3% (inactive)
10 | C/C(=N\NC(=O)c1ccncc1)c1ccc(N)cc1 | 75.4% (inactive)
11 | COc1ccccc1N1CCN(CCCOc2ccc(C(=O)/C=C3/C(=O)Nc4ccccc43)cc2)CC1 | 65.9% (inactive)
12 | COC(=O)/C=C/c1cc(OC)c2c(c1)[C@@H](C(=O)OC)[C@H](c1ccc(OC)c(OC)c1)O2 | 22.1% (inactive)
13 | C#C[C@@]1(O)[C@@H](CO)O[C@@H](n2cc(Cl)c3c(N)ccnc32)[C@@H]1O | 75.1% (inactive)
14 | COc1ccc(-c2cc(-c3nnc(SCC(=O)Nc4ccc(/C(C)=N\O)cc4)o3)c3ccccc3n2)cc1 | 87% (inactive)
15 | Cc1cccc2nc3c(n12)C(=O)C(=O)c1ccccc1-3 | 43.8% (inactive)
16 | O=C(Nc1ccc2ncnc(Nc3ccc(F)c(Cl)c3)c2c1)c1ccccc1 | 55.6% (inactive)
17 | C=C(C)[C@@H]1CC[C@]2(C(=O)N3CCN(C)CC3)CC[C@]3(C)[C@H](CC[C@@H]4[C@@]5(C)C/C(=C/c6ccco6)C(=O)C(C)(C)[C@@H]5CC[C@]43C)[C@@H]12 | 74% (inactive)
18 | O=C(/C(=C/c1ccc([N+](=O)[O-])cc1)SCc1ccc(F)cc1)c1ccc(Cl)cc1 | -41.4% (active)
19 | OCCNc1nc(NCCO)nc(Nc2ccc(C3=NN(c4cc(Cl)cc(Cl)c4)C(c4ccccc4)C3)cc2)n1 (stereo not given) | 48.1% (inactive)
20 | CC1=C(CCCOC(=O)NCCCl)C2=C(C)C3(CC3)[C@@](C)(O)C(=O)C2=C1 | 26.6% (inactive)

Row | Structure (SMILES) | growth
21 | CCC[S@@](=O)c1ccc2nc(NC(=O)OC)[nH]c2c1 | 59.9% (inactive)
22 | C=C(C)[C@@H]1CC[C@]2(C(=O)OCCOCCOCC[P+](c3ccccc3)(c3ccccc3)c3ccccc3)CC[C@]3(C)[C@H](CC[C@@H]4[C@@]5(C)CC[C@H](OC(C)=O)C(C)(C)[C@@H]5CC[C@]43C)[C@@H]12 | -75.2% (active)
23 | Cc1nc2sc(C(=O)Nc3cccc4ccccc34)c(N)c2cc1C(C)O (stereo not given) | -15.9% (active)
24 | O=C(N/N=C/C[C@@H]1[C@@H](/C=C/[C@@H](O)COc2cccc(Cl)c2)[C@H](O)C[C@@H]1O)c1ccncc1 | 69.9% (inactive)
25 | CN(C)C(CNc1oc(-c2cccc3ccccc23)nc1C#N)c1ccco1 (stereo not given) | 86.9% (inactive)
26 | N#Cc1c(NC(=O)c2cccs2)[n+]([O-])c2cc(C(F)(F)F)ccc2[n+]1[O-] | 77.4% (inactive)
27 | CCC1=C[C@H]2CN(CCc3c([nH]c4ccccc34)[C@@](C(=O)OC)(c3cc4c(cc3OC)N(C)[C@H]3[C@@](O)(C(=O)OC)[C@H](OC(C)=O)[C@]5(CC)[C@@H]6C[C@@H]6CN6CC[C@]43[C@@H]65)C2)C1 | -29% (active)
28 | O=C(NC[C@H](O)CN1CCc2ccccc2C1)c1cc(NC2COC2)ncn1 | 92% (inactive)
29 | COc1ccc2nc3nc4ccc[nH]c4cc3c2c1 | 84.4% (inactive)
30 | CCc1ccc(OCc2ccccc2C(=O)Nc2ccc3nc(C)cc(N)c3c2)cc1 | -84.5% (active)
31 | Nc1c(C(=O)Nc2cccc3ccccc23)sc2nc3c(cc12)CCCCC3 | 0.413% (active)
32 | CSc1cccc(NC(=O)Nc2nc3c(C)cccc3s2)c1 | 77.6% (inactive)
33 | C=C(C)[C@@H]1CC[C@]2(C(=O)NCCCO)CC[C@]3(C)[C@H](CC[C@@H]4[C@@]5(C)CCCNC(C)(C)[C@@H]5CC[C@]43C)[C@@H]12 | 88% (inactive)
34 | O=S(=O)(O)c1ccc(N=NSc2ccc3ccccc3c2)cc1 | 97% (inactive)
35 | COc1ccc(Cc2nc(C#N)c(N3CCN(c4ccc(F)cc4)CC3)o2)cc1 | 73.6% (inactive)
36 | CCOC(=O)c1c(C)nc2c(c1N)CC(=O)N2CCc1ccccc1 | -6.01% (active)
37 | [2H]c1cc2c(c([2H])c1F)/C(=C/c1[nH]c(C)c(C(=O)NCCN(CC)CC)c1C)C(=O)N2 | 62.4% (inactive)
38 | Nc1cc(N)c(S(=O)(=O)O)cc1N=Nc1cc([N+](=O)[O-])ccc1O | 88.3% (inactive)
39 | Cc1ccc(C(=O)O)o1 | 87% (inactive)
40 | CCN1CCN(c2ccc(NC(=O)Nc3nc4ccc(-c5ccccc5OC)cc4s3)cc2)CC1 | -78.1% (active)
